The antibiotic and cytotoxicity screens of Wong et al. (2023)
In all, about 39,000 compounds went through this assay and about 1,500 (3.8%) were called active. For the sample, actives were picked, then their nearest neighbours and some compounds at random.

Test system: HSkMC (human skeletal muscle cells)
Test: cytotoxicity call (relative viability < 0.9)
Conditions: 10 µM

Structure (SMILES) | cytotoxicity call
Cc1ccc(NC(=O)c2ccc(CN3CC[C@H](N(C)C)C3)c(C(F)(F)F)c2)cc1Nc1nccc(-c2cncnc2)n1 | active
CCc1cccc(NC(=O)O[C@H]2[C@H](OC(=O)Nc3ccccc3-c3ccccc3)[C@H](OC(=O)Nc3ccccc3-c3ccccc3)[C@@H](OC)O[C@@H]2CO)c1 | inactive
C[C@H](CO)N1C[C@H](C)[C@@H](CN(C)Cc2ccc(Cl)c(Cl)c2)Oc2c(NC(=O)Nc3ccc(C(F)(F)F)cc3)cccc2C1=O | active
CS(=O)(=O)N1CC[C@]2(COCc3cnc(N4CCOCC4)nc32)C1 | inactive
C[C@@H]1CN([C@H](C)CO)C(=O)c2cc(NC(=O)NC3CCCCC3)ccc2O[C@H]1CN(C)C(=O)Nc1cccc2ccccc12 | inactive
O=C(Nc1ccc(-c2nc3ccc(NC(=O)c4ccc(Cl)cc4)cc3[nH]2)cc1)c1ccc(Cl)cc1 | active
Cc1noc(C)c1S(=O)(=O)Nc1ccc2c(c1)C(=O)N([C@H](C)CO)C[C@H](C)[C@@H](CN(C)Cc1ccc(Cl)c(Cl)c1)OCCCC[C@H](C)O2 | inactive
C[C@@H]1CCCCO[C@H](CN(C)C(=O)Nc2ccccc2)[C@@H](C)CN([C@H](C)CO)C(=O)c2cc(NC(=O)c3ccncc3)ccc2O1 | inactive
CN1C(=O)c2cc(NC(=O)C3CCCC3)ccc2OC[C@H]2O[C@@H](CC(=O)NCCc3ccncc3)CC[C@@H]21 | inactive
C[C@@H]1CN([C@H](C)CO)C(=O)c2cc(NS(=O)(=O)c3cn(C)cn3)ccc2O[C@H]1CN(C)Cc1ccc2c(c1)OCO2 | inactive
COc1cc2c(N3CCN(C(=O)Nc4ccc(OC(C)C)cc4)CC3)ncnc2cc1OCCCN1CCCCC1 | inactive
O=C(CN1CCOCC1)NCC[C@H]1CC[C@H](NC(=O)c2ccccc2F)[C@H](CO)O1 | inactive
CCS(=O)(=O)Nc1ccc2c(c1)C(=O)N(C)[C@H]1CC[C@@H](CC(=O)N[C@H]3CCN(Cc4ccccc4)C3)O[C@@H]1CO2 | inactive
C[C@H](CO)N1C[C@H](C)[C@H](CN(C)C(=O)Nc2ccc(F)cc2)OCCCC[C@H](C)Oc2ccc(NC(=O)Nc3ccc(F)cc3)cc2C1=O | inactive
CN(C)/N=N/c1nc[nH]c1C(N)=O | inactive
Cc1ccc(S(=O)(=O)N(C)C[C@@H]2Oc3ccc(NS(=O)(=O)c4cccs4)cc3CC(=O)N([C@@H](C)CO)C[C@@H]2C)cc1 | inactive
C[C@@H]1CCCCO[C@H](CN(C)CC2CCCCC2)[C@@H](C)CN([C@@H](C)CO)C(=O)c2cc(NS(=O)(=O)c3cccs3)ccc2O1 | inactive
Cc1noc(C)c1S(=O)(=O)N(C)C[C@H]1Oc2ccc(NS(C)(=O)=O)cc2CC(=O)N([C@@H](C)CO)C[C@H]1C | inactive
O=C(C[C@@H]1CC=CC[C@@H](NC(=O)OCC2c3ccccc3-c3ccccc32)C(=O)OC[C@H](Cc2ccccc2)NC1=O)N[C@H](CO)Cc1ccccc1 | inactive
C[C@@H]1O[C@H]2Oc3c(-c4ccc(O)cc4)oc4cc(O)c(c(O)c4c3=O)-c3cc(ccc3O)/C=C\C(=O)OC[C@H]3O[C@@H](O[C@H]([C@H]1O)[C@H]2O)[C@H](O)[C@@H](O)[C@@H]3O | inactive
Cc1noc(C)c1S(=O)(=O)Nc1ccc2c(c1)C(=O)N([C@H](C)CO)C[C@@H](C)[C@H](CN(C)S(=O)(=O)c1cn(C)cn1)OCCCC[C@@H](C)O2 | inactive
C[C@@H]1CCCCO[C@H](CN(C)C(=O)c2ccccc2)[C@@H](C)CN([C@@H](C)CO)C(=O)c2cc(NC(=O)NC3CCCCC3)ccc2O1 | inactive

Structure (SMILES) | cytotoxicity call
C[C@@H]1CN([C@H](C)CO)C(=O)c2cc(NC(=O)Nc3ccc(F)cc3)ccc2O[C@H]1CN(C)C(=O)Nc1ccc(C(F)(F)F)cc1 | inactive
C[C@@H]1CCCCO[C@H](CN(C)C(=O)Nc2cccc3ccccc23)[C@H](C)CN([C@@H](C)CO)C(=O)c2cc(NS(=O)(=O)c3cn(C)cn3)ccc2O1 | inactive
CC1CC=CC=CC=CC=CC(OC2OC(C)C(O)C(N)C2O)CC2OC(O)(CC(O)CC3OC3C=CC(=O)O1)CC(O)C2C(=O)O (stereo not given) | inactive
C[C@H](CO)N1C[C@H](C)[C@H](CN(C)C(=O)Nc2ccccc2)Oc2ccc(NC(=O)Nc3ccc(C(F)(F)F)cc3)cc2CC1=O | inactive
Cc1ccc(S(=O)(=O)Nc2ccc3c(c2)C(=O)N([C@H](C)CO)C[C@@H](C)[C@@H](CN(C)Cc2ccc(Cl)c(Cl)c2)O3)cc1 | active
COc1ccccc1C#Cc1ccc2c(c1)O[C@H](CN(C)Cc1cccnc1)[C@@H](C)CN([C@@H](C)CO)S2(=O)=O | active
C[C@H]1CN([C@@H](C)CO)C(=O)Cc2cc(NC(=O)C3CCCCC3)ccc2O[C@H]1CN(C)C(=O)Nc1ccc(C(F)(F)F)cc1 | inactive
C[C@H](CO)N1C[C@H](C)[C@H](CN(C)Cc2ccc(Oc3ccccc3)cc2)Oc2c(NC(=O)c3ccc(-c4nccs4)cc3)cccc2C1=O | active
O=C(Oc1ccccc1C(=O)O)c1ccccc1O | inactive
Cc1ccc(S(=O)(=O)N(C)C[C@@H]2OCCCC[C@H](C)Oc3ccc(NC(=O)Cc4ccccc4)cc3C(=O)N([C@@H](C)CO)C[C@H]2C)cc1 | inactive
C[C@H]1CN([C@@H](C)CO)C(=O)c2cccc(NC(=O)Nc3ccccc3)c2O[C@H]1CN(C)Cc1ccc(C(F)(F)F)cc1 | inactive
C=CCC[C@@H](Cc1ccc(F)cc1)C(=O)OC[C@@H](Cc1c[nH]c2ccccc12)NC(=O)[C@H](CC=C)CC(=O)N[C@@H](CO)Cc1ccccc1 | inactive
CCOc1cc2ncc(C#N)c(Nc3ccc(OCc4ccccn4)c(Cl)c3)c2cc1NC(=O)/C=C/CN(C)C | active
C[C@H](O)C#Cc1ccc2c(c1)O[C@@H](CN(C)C(=O)Cc1ccccn1)[C@H](C)CN([C@@H](C)CO)S2(=O)=O | inactive
COc1ccc(S(=O)(=O)N[C@H]2C=C[C@H](CC(=O)N3CCC(Cc4ccccc4)CC3)O[C@@H]2CO)cc1 | inactive
CCCNC(=O)C[C@H]1CC[C@H]2[C@@H](COc3ccc(NS(=O)(=O)c4ccccc4C)cc3C(=O)N2C)O1 | inactive
C[C@H]1CC=CC[C@@H](c2ccc3c(c2)OCO3)NC(=O)[C@H](Cc2ccccc2)N(C)C(=O)c2ccccc2O1 | inactive
CN1C(=O)c2cc(NC(=O)c3ccc(C(F)(F)F)cc3)ccc2OC[C@@H]2O[C@H](CC(=O)NC3Cc4ccccc4C3)CC[C@H]21 | inactive
C[C@H]1CN([C@@H](C)CO)S(=O)(=O)c2ccc(C#CC3CC3)cc2O[C@H]1CN(C)C(=O)c1cccc(F)c1 | inactive
Cc1ccc(S(=O)(=O)Nc2ccc3c(c2)CC(=O)N([C@H](C)CO)C[C@@H](C)[C@H](CN(C)Cc2ccc(Oc4ccccc4)cc2)O3)cc1 | active
C[C@H](CO)N1C[C@H](C)[C@H](CN(C)C(=O)Nc2ccc(F)cc2)Oc2c(NC(=O)Nc3cccc4ccccc34)cccc2C1=O | inactive
O=C(Nc1ccc(Cl)cc1C(=O)c1ccc(Cl)cc1)c1cc(Br)ccc1NS(=O)(=O)c1ccc(Cl)cc1 | inactive
